# Source: PubChem BioAssay
# HT1080NT lethal = qHTS for induction of synthetic lethality in tumor cells producing 2HG: qHTS for the HT-1080-NT fibrosarcoma cell line | 1.6% of 360,000 active | HT-1080-NT fibrosarcoma viability, CellTiter-Glo ATP luminescence, 48 h | AID 686970, 2013 | Potency, µM (series often up to 46.1 µM), inactives show at the top dose activity, negative = less viability, usual class: cytotoxic;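 note: NT is the 2HG producing partner of a matched IDH1 knockdown line; 0% = DMSO-treated cells and -100% = media-only wells without cells; nearly all actives have a fitted effect of over 55% in size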
#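 A 48-hour cytotoxicity screen used HT-1080-NT cells plated 2 hours before compound delivery. ATP-based CellTiter-Glo luminescence measured viability, normalized to DMSO and no-cell controls.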
# SW480 rerep = A quantitative high throughput screen for small molecules that induce DNA re-replication in SW480 colon adenocarcinoma cells; SW480 DNA re-replication, Hoechst DNA content imaging, 48 h; Potency, µM (doses to about 46.1 µM), for the others: at the top dose re-replication activation, usual class: activators; 1.8% of 340,000 active; AID 624297, 2012; note: % of control where 0% means no effect; nearly all actives have a fitted effect of over 55% in size
#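 Image-based read-out: total Hoechst fluorescence of nuclei (405 nm excitation, 500-530 nm emission), with hits raising the fraction of high-intensity nuclei. SW480 colon cells incubated 48 hr with compounds at 37 C.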
# HT1080 IDH1KD tx = qHTS for induction of synthetic lethality in tumor cells producing 2HG: qHTS for the HT-1080-IDH1KD cell line | HT-1080 IDH1 knockdown viability, ATP luminescence, 48 h | Potency, µM (highest dose often 46.1 µM), without a hit: top-dose activity, negative = toxicity, hits mostly cytotoxic | 2% of 360,000 active | AID 686971, 2013;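 note: 0% = DMSO wells and -100% = cell-free medium wells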
#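 CellTiter-Glo luminescence after 48 h compound exposure at 37 degrees C of IDH1-knockdown HT-1080 cells in 5% FBS RPMI. %Activity scaled between DMSO wells and cell-free media wells, with curves fitted and assigned curve classes.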
# KB-3-1 tox = qHTS assay for MDR1-selective chemotherapeutics: Primary screen using the parental adenocarcinoma cell KB-3-1. KB-3-1 viability, CellTiter-Glo ATP luminescence, 72 h. AID 1347075, 2019. 1.4% of 400,000 active. Potency, µM (highest dose often 46.1 µM), hits mostly cytotoxic; note: % is set by controls: 0 for no effect and ±100 for the full control effect; nearly all actives have a fitted effect of over 60% in size
#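 Parental KB-3-1 adenocarcinoma cells in phenol-red-free DMEM with 10% FBS were pin-treated with compounds at several concentrations, incubated 72 h at 37 °C, and viability read by CellTiter-Glo luminescence; concentration-effect curves were fitted after normalization.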
# MCF10A rereplic = A quantitative high throughput screen for small molecules that induce DNA re-replication in MCF 10a normal breast cells | MCF 10A DNA re-replication, Hoechst nuclear intensity, 48 h | Potency, µM (series often up to 46.1 µM), for the others: at the highest dose activity, positive = re-replication, actives largely listed as activators | 2.9% of 350,000 active; note: % of control where 0% means no effect; nearly all actives have a fitted effect of over 50% in size
# KB-V1 cytotox = qHTS assay for MDR1-selective chemotherapeutics: Primary screen using the drug-selected MDR subline cells KB-V1. Potency, µM (highest dose often 46.1 µM), most hits filed as cytotoxic. 3.4% of 400,000 active. AID 1347076, 2019. KB-V1 MDR cells viability, CellTiter-Glo, 72 h; note: % is set by controls: 0 for no effect and ±100 for the full control effect; nearly all actives have a fitted effect of over 60% in size
#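 KB-V1 cells (P-gp-expressing MDR subline of KB-3-1) in phenol-red-free DMEM with 10% FBS were exposed to library compounds over a concentration series for 72 h at 37 degrees C. Viability read by CellTiter-Glo luminescence; concentration-effect curves fitted after normalization.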
# The depositor's hits bear a star; i = inactive; ? = inconclusive; . = no result shown; [ ] = dose if it differs, or a comment. The list is not random: actives were taken first. Their share in the collection is about 7.9%. Calls come from the whole dose curve; as a rule, active = well fitted curve in the direction sought with a large enough effect; inconclusive = small, poorly fitted or top-dose-only effect, or another doubt; inactive = no such curve, though single readings can be large; an effect the other way counts as inactive or inconclusive. Potency is the fitted concentration of half-maximal effect.
SMILES,HT1080NT lethal,SW480 rerep,HT1080 IDH1KD tx,KB-3-1 tox,MCF10A rereplic,KB-V1 cytotox
CCc1cccc(C)c1NC(=O)C(CC)Sc1nc2ccncc2[nH]1 (centres undefined),.,.,.,i,.,i
Cc1cccc(Nc2nc(N)nc(CN3CCN(c4ccccc4)CC3)n2)c1,-6%,-7%,-2%,i,0%,15µM*
O=S(=O)(c1ccccc1)c1nc(-c2ccc(F)cc2)oc1N1CCCCCC1,.,.,.,i,.,?
Oc1c(C(c2ccc(F)cc2)N2CCCC2)sc2nc(-c3ccco3)nn12 (centres undefined),.,.,.,i,.,i
COc1ccc(-c2nc(C)c(CCNC(=O)c3cccc(C)c3)s2)cc1OC,.,.,.,i,.,?
Cc1ccc(S(=O)(=O)NC(C)(C)CN2CCc3ccccc3C2)cc1,-24%,6.5µM*,0%,i,20%,?
CCOc1ccc(CNC(=O)COc2cc(=O)n(C)c3ccccc23)cc1,.,.,.,i,.,i
CCN(C(=O)Cn1cnc2c1c(=O)n(C)c(=O)n2C)c1ccccc1C,.,.,.,i,.,?
COc1cccc(CNCCc2c[nH]c3ccccc23)c1OCc1ccccc1,21µM*,?,16µM*,?,?,?
COc1cc(OC)c2c(-c3cccc(-c4ccc(NC(C)=O)cc4)c3)cc(=O)oc2c1,0.52µM*,9.2µM*,0.92µM*,i,?,i
CCOC(=O)C1CCC(CN(Cc2ccc(Cl)cc2)S(=O)(=O)c2cccc(Cl)c2C)CC1 (centres undefined),.,.,.,i,.,i
O=C(CN1CCOCC1)Nc1ncc(Cc2cccc3ccccc23)s1,?,22%,0%,i,?,13µM*
CCn1nc(NC(=O)c2ccncc2)c2cc3ccc(C)cc3nc21,-27%,7%,?,i,?,9.2µM*
Cc1cc(-c2ccc(C(C)C)c(S(=O)(=O)N3CCN(c4ccccn4)CC3)c2)on1,2%,?,-2%,?,4.1µM*,?
C[n+]1ccc(/C=C/c2ccc(F)cc2)c2ccccc21,.,.,.,i,.,i
CCn1cc(C(=O)NCc2ccccc2Cl)c(=O)c2cc(S(=O)(=O)N3CCc4ccccc4C3)ccc21,.,.,.,i,.,i
Cc1cc(C)nc(Nc2nc(=O)c3ccccc3s2)n1,10%,-5%,19%,i,-2%,?
C/C(=N\Nc1nc2ccccc2[nH]1)c1ccc(Cl)s1,?,1%,?,?,?,21µM*
CC(=O)Nc1ccc(/C=N/NC(N)=S)cc1,.,-2%,.,.,1%,.
CC[n+]1ccc(/C=C/c2c[nH]c3ccccc23)cc1,?,?,-28%,1.8µM*,?,i
Cc1ccccc1CNC(=O)C(=O)NCCC1CCCCN1S(=O)(=O)c1ccccc1 (centres undefined),1%,0%,-4%,?,15%,6.5µM*
Cc1cc(O)c(C(C)C)cc1C1(c2cc(C(C)C)c(O)cc2C)OC(=O)c2ccccc21,8.2µM*,?,16µM*,?,9.2µM*,?
O=C(CCCc1ccccc1)N1CCN(c2ccc([N+](=O)[O-])cc2)CC1,-14%,-12%,2%[9.24 µM],i,3%,16µM*
CSc1ccccc1NC(=O)Nc1ccc(F)c(Cl)c1,-3%,-1%,1%,i,?,21µM*
C(COC1CC2CC1C1C2CC2OC21)OC1CC2CC1C1C2CC2OC21 (centres undefined),-7%,-5%,-7%,i,?,21µM*
SMILES,HT1080NT lethal,SW480 rerep,HT1080 IDH1KD tx,KB-3-1 tox,MCF10A rereplic,KB-V1 cytotox
C/C=C/c1ccc(OCCCCN2CCN(CC)CC2)c(OC)c1,-14%,8.2µM*,-16%,i,-5%,i
COc1ccc(-c2cc(-c3nnc(COC(=O)C4CC4)o3)c3ccccc3n2)cc1OC,-10%,21µM*,1%,?,?,?
CCc1ccc(NC(=O)C2CCN(c3nn4c(=O)cc(C)nc4s3)CC2)cc1,.,.,.,i,.,i
COc1ccc2c(c1)-c1c(sn(-c3ccc(OC)c(OC)c3)c1=S)C(C)(C)N2,?,16%,18µM*,i,10%,i
COCCNC(=O)CN1C(=O)CCn2nc(-c3cn(C)c4ccccc34)cc21,.,.,.,i,.,i
Cc1cc(C(=O)CSc2nnc(-c3ccccc3)n2C)c(C)n1C,-2%,-8%,17%,i,-1%,7.3µM*
CCCN1CN(c2ccccc2)C(=S)N(c2ccccc2)C1,12%,3.7µM*,12%,i,0%,i
CCOc1ccc(N(CC(=O)Nc2ccccc2OCC)S(=O)(=O)c2c(C)noc2C)cc1,2.3µM*,5.8µM*,2.3µM*,3.3µM*,1.3µM*,5.8µM*
CC(OC(=O)C1CCN(c2ccc(C(F)(F)F)cn2)CC1)C(=O)NC1CCCCC1C (centres undefined),-1%,0%,-2%,i,1%,23µM*
CC(=O)c1cccc(NC(=O)c2ccc(N(Cc3ccccc3)S(C)(=O)=O)cc2)c1,-11%,-8%,-26%,?,14%,21µM*
Cc1ccc(Nc2nc(C)cc(C)n2)c(C(=O)O)c1,.,.,.,i,.,i
Cc1ccc(-n2c(-c3ccccc3)nsc2=NC#N)cc1,.,.,.,i,.,i
CCOc1ccc(N=Nc2ccc(O)c3ncccc23)cc1,?,?,?,i,?,i
Cc1cc(C)c2c(c1)/C(=N/NS(=O)(=O)c1ccc(Br)cc1)CCC2,-27%,3%,-20%,i,7.1µM*,?
Cc1ccc(-c2nnn3c2nc(NCCc2ccc(S(N)(=O)=O)cc2)c2ccccc23)cc1,?,?,?,i,?,i
COc1cc(C2CC(=O)Nc3c2c(=O)[nH]c2nc4ccccc4n32)ccc1O (centres undefined),.,.,.,i,.,i
Cc1cccc(NC(=S)NC(=O)c2cccs2)n1,1.3µM*,2.9µM*,5.6µM*,i,1%,?
CCn1cc(/C=C(\NC(=O)c2ccccc2Cl)C(=O)NCCCn2ccnc2)c2ccccc21,.,.,.,i,.,?
